This is part of a sample that, as a whole, favours compounds with a hit. Of some 83,000 tested, about 20% had one in any assay.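 Each cell line was grown in a 96-well plate and treated with one concentration of compound for 48 hours. Values below 10 were considered active.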 Values without a mark were called inactive. The source made the active and inactive calls.
What follows are molecules tested on MOLT-4 leukemia (assay: NCI-60 one-dose screen, 48 h (100 = growth as untreated, 0 = no growth, -100 = all killed)). Settings: 10 µM unless noted.
Protocol: Growth inhibition of the MOLT-4 human tumor cell line is measured as a screen for anti-cancer activity. Cells are grown in 96 well plates and exposed to the test compound for 48 hours. Compounds are tested at a single concentration, which is 10^-5 M for most compounds. The reported endpoint is percent growth (GI% or GIPRCNT), where numbers from 0 - 100% represent growth inhibition, and numbers from -100% - 0 represent cell death. For example, a value of 40 represents 60% growth inhibition. A value of 0 means no net growth occurred over the course of the experiment. A value of -40 indicates 40% of cells at the beginning of the experiment died by the end of the experiment. A value of -100 means all cells are dead at the end of the experiment.
NCI-60 Human Tumor Cell Lines Screen was performed using the standard one-dose NCI protocol, which is described in more detail at https://dtp.cancer.gov/discovery_development/nci-60/default.htm.
Compounds with GIPRCNT values below 10 were considered active. Activity score was based on GIPRCNT using the following formula: […]
Score is 0 for GIPRCNT values of 100 or above, 50 for GIPRCNT values of 0, and 100 for GIPRCNT values of -100.

SMILES | growth
O=c1c2cccc3c(N4CCCC4)ccc(c32)c2nc3ccccc3n12 | 2.57% (active)
N#Cc1nc(-c2ccc(F)cc2)oc1S(=O)(=O)N1CCOCC1 | -5.27% (active)
Nc1n[nH]c2cccc(C#Cc3cccc(NC(=O)c4cc(F)cc(C(F)(F)F)c4)c3)c12 | 48.1%
Fc1cccc(Oc2ccc(Nc3ncnc4ccc(OCCCN5CCOCC5)cc34)cc2Cl)c1 | 53.9%
O=C1/C(=C/c2ccc([N+](=O)[O-])cc2)COc2ccc(O)cc21 | 39.3%
CC(C)c1ccc(-n2c(=S)[nH]c3sc4cc(O)ccc4c3c2=O)cc1 | 98%
COc1ccc2c(c1)CC[C@H](O)/C2=C/c1cc(OC)c(OC)c(OC)c1 | 13.5%
COc1ccc(/C=C/C(=O)c2ccc(Nc3ccnc4cc(Cl)ccc34)cc2)cc1 | 22.9%
Ic1ccc(OCCCCn2ccnc2)cc1 | 82.2%
Cc1ccc(CNc2ccc3nc(CCC4CCCCC4)[nH]c3c2)cc1 | 19.5%
C=CCn1c(C)nc2ccc(Nc3nc(Nc4ccc5nc(C)n(CC=C)c5c4)c4ccccc4n3)cc21 | -45.5% (active)
c1ccc([P+](c2ccccc2)(c2ccccc2)c2ccc3c4ccc([P+](c5ccccc5)(c5ccccc5)c5ccccc5)c5cccc(c6cccc2c63)c54)cc1 | 23.2%
CCOC(=O)c1ccc(NC(=O)c2nc(-c3cc(OC)c(OC)c(OC)c3)n(-c3ccc(Cl)cc3)n2)cc1 | 81.8%
Cc1ccc2c(n1)C(=O)C(Br)=C(C1CCCC1)C2=O | 34.6%
CCOC(=O)c1cc2c(n1C)-c1nc(NC(C)=O)sc1CCC2 | 81.6%
COc1cc(-c2cncn2-c2ccc(-c3nc4ccc(F)cc4s3)cc2)ccc1F | 63.6%
CCc1ccc(CCCC(=O)O)cc1 | 98.8%
COC1=CC(c2ccc[nH]2)=N/C1=C\c1[nH]c(C)c(CC(=O)NCc2ccccc2)c1C | 3.45% (active)
O=C(CN1CCOCC1)Nc1nc(-c2cc3ccccc3oc2=O)cs1 | 104%
O=C(O)c1cn(C2CC2)c2cc(N3CCN(C(=O)N(c4ccccc4)c4nc(-c5ccccc5)cs4)CC3)c(F)cc2c1=O | 2.43% (active)

SMILES | growth
O=S(=O)(Nc1ccc(F)cc1F)c1ccc(-c2cnc(C3CC3)o2)cc1 | 28.3%
COc1cc2cc(NCc3cccc(Cl)c3)nc(C)c2cc1OC | 30.4%
COc1cc(/C=C/C(=O)c2ccc(F)cc2)ccc1OCCCCOc1ccc(/C=C/C(=O)c2c(C)nc3ccccc3c2C)cc1OC | 67%
O=C(Nc1ccc(Oc2cccc(Cl)c2)c(Cl)c1)c1cnccn1 | 26.2%
C1CCC([PH+](C2CCCCC2)C2CCCCC2[PH+](C2CCCCC2)C2CCCCC2)CC1.[Au].[CH-]1CCCCC1C1CCCC[N-]1 (stereo not given) | -6.51% (active)
O=C1c2ccccc2-c2c1c1c(=O)[nH]c3ccccc3c1n2Cc1ccccc1 | 64.9%
CCOc1nc(-c2ccccc2)cc2c(O)c(C(=O)N/N=C/c3ccccc3)[nH]c(=O)c12 | 79.7%
NC(=O)c1cccc(-n2ccc3cc(NC(=O)c4ccc(N5CCOCC5)c(C(F)(F)F)c4)ccc32)n1 | 52.5%
C=CCc1c(O)c(C(=O)/C=C/c2ccccc2)c(OC)c2ccoc12 | 15.3%
CCOC(=O)C1=C(c2ccccc2)N=C2SC=C(c3ccc(Cl)cc3)N2C1c1ccc(Br)cc1 (stereo not given) | 39%
COc1ccc2c(c1OC)CO[C@@H]2[C@H]1c2c(cc3c(c2OC)OCO3)CCN1S(=O)(=O)c1cn(C)cn1 | 27.4%
COc1ccccc1CNc1c2ccccc2nc2ccccc12 | 20.7%
c1cc2c(ccc3[nH]c(-c4ccc5[nH]ncc5c4)c4c(c32)CCCC4)n1 | -0.124% (active)
N#Cc1ccc(O)c(C2=NCC(c3ccccc3)O2)c1 (stereo not given) | 18.7%
COC(=O)c1c2c(c(C)[n+]([O-])c1C)C(=O)C(NCc1cccc(OC)c1)=CC2=O | 3.8% (active)
Oc1c(I)cc(I)cc1CNCCN(Cc1ccccn1)Cc1ccccn1 | -29.5% (active)
Cc1ccc(C(=O)c2ccc(CC(=O)N/N=C/c3ccccc3O)n2C)cc1 | 74%
O=C1C(Cl)=C(Nc2ccc(S(=O)(=O)N3CCOCC3)cc2)C(=O)c2ccccc21 | 5.92% (active)
CC(C)C1=NOC(=O)C1=Cc1cn(-c2ccccc2)nc1-c1ccc(F)cc1 | 17.8%
COc1ccc(/C=C(\C#N)n2nnc3cc(F)c(F)cc32)cc1 | 22.4%

Source: PubChem BioAssay (NCI)
